According to PubChem BioAssay (NCATS):
Values joined by “and” are separate entries in the source; they are usually repeats but may differ in a detail not shown here. Equal entries are not always repeated. Inconclusive results are not listed. Entries that show only a call come without a potency. Some structures have more than one record in an assay (separate samples or runs), and their calls can disagree. Active and inactive are the calls of the source. Unless noted, the call rests on the fitted dose curve.

What was measured:
[1] = P-glycoprotein substrates identified in KB-8-5-11 adenocarcinoma cell line, qHTS therapeutic library screen (AID 1346987; active means well fitted inhibition curve with a large enough effect; further: nearly all actives have a fitted effect of over 65% in size)
Outline: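 KB-8-5-11: colchicine-selected sub-line of KB-3-1 over-expressing P-gp; assay medium lacked colchicine. 72 h drug exposure at 37 degree C, CellTiter-Glo.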

[2] = Natriuretic polypeptide receptor (hNpr1) antagonism - Pilot counterscreen GloSensor control cell line (AID 1347045)
Outline: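 HEK293 cells carrying the GloSensor cGMP sensor (GIP/pGS-40F) were loaded with 2% GloSensor reagent for 2 h, exposed to compounds for 30 min, and then stimulated with 50 uM sodium nitroprusside for 20 min at room temperature.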

[3] = molecular target: Atrial natriuretic peptide receptor 2 (Homo sapiens) (UniProt P20594); experiment: Natriuretic polypeptide receptor (hNpr2) antagonism - Pilot subtype selectivity assay (AID 1347050)
Outline: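 Pilot selectivity screen against hNpr2: HEK293 cGMP-sensor cells are treated with LOPAC1280 compounds, then with hNppC peptide at 1 nM final. The cGMP-driven luminescence change over 20 min at room temperature is the read-out.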

[4] = molecular target: Atrial natriuretic peptide receptor 1 (Homo sapiens) (UniProt P16066); experiment: Natriuretic polypeptide receptor (hNpr1) antagonism - Pilot screen (AID 1347049);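 further: agonist-evoked cGMP luminescence read 20 min after hNppA addition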
Outline: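 Readout is cGMP-driven firefly luciferase luminescence in HEK293 cells carrying hNpr1 and a PDE5-domain GloSensor, read before and 20 min after 0.1 nM hNppA stimulation. Cells had 2% substrate reagent for 2 h and test compound for 30 min.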
Potency means the concentration at half of the fitted maximal effect.

Sequence of Atrial natriuretic peptide receptor 2 (Homo sapiens) (P20594 whole entry, looked up): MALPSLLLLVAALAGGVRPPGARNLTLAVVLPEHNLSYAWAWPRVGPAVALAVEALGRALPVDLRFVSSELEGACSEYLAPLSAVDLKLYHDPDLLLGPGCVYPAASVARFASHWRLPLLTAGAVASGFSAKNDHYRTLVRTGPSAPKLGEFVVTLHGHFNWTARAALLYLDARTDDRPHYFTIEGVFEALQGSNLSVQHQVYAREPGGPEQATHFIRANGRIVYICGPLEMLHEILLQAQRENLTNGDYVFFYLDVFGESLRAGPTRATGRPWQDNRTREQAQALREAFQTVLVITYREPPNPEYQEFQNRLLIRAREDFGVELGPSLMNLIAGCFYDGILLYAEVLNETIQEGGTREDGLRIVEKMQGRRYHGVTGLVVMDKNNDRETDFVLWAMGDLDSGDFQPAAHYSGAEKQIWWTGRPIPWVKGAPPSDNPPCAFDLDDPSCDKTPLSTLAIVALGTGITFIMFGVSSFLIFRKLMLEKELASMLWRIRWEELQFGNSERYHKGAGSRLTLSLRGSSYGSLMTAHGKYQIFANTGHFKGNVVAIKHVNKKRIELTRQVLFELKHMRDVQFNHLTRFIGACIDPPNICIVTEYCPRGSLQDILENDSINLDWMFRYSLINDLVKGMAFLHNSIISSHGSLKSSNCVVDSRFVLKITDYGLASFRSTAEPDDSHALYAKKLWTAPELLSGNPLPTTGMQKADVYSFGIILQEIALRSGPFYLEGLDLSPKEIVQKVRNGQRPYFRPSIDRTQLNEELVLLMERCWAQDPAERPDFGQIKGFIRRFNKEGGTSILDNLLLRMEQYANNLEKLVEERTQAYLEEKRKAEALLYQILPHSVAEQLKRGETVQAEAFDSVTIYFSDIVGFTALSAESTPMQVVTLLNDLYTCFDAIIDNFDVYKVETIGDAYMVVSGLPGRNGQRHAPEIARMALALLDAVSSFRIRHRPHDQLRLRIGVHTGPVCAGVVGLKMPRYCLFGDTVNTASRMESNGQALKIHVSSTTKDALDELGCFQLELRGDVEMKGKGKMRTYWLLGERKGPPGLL
Sequence of Atrial natriuretic peptide receptor 1 (Homo sapiens) (P16066 whole entry, looked up): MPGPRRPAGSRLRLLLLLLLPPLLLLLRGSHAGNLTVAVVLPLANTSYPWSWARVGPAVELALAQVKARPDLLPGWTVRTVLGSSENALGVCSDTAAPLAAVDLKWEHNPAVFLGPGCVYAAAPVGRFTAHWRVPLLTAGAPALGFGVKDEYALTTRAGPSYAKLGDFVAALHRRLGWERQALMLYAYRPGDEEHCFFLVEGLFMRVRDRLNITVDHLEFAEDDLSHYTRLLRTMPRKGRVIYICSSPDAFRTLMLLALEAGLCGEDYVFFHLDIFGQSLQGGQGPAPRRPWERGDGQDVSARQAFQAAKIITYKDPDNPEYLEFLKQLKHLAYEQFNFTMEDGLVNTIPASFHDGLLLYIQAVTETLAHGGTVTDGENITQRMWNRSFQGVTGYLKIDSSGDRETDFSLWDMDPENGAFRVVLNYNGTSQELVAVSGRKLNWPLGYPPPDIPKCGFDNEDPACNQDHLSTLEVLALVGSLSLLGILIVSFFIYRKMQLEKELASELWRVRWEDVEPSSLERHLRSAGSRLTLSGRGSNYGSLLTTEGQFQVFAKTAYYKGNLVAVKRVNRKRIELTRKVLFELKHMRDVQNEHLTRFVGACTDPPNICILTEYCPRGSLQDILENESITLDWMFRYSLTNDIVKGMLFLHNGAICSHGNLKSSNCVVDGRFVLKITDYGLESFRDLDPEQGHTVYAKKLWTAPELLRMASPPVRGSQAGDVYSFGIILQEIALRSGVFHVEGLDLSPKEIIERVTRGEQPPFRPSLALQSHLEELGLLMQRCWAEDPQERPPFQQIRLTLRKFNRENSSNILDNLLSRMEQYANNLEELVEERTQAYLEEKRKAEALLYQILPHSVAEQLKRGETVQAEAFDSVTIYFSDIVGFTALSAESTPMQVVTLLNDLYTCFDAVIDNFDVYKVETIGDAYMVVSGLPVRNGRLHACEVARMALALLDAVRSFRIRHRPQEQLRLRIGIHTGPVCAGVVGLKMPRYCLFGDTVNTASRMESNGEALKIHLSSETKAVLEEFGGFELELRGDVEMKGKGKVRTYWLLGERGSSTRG

| SMILES | Potency [1] | Potency [2] | Potency [3] | Potency [4] |
| --- | --- | --- | --- | --- |
| OC(CN1CCN(c2cccc(Cl)c2)CC1)C(c1ccccc1)c1ccccc1 (stereo unspecified) | inactive | inactive | inactive | – |
| CC1(C)C(=O)N(CCN2CCC(C(=O)c3ccc(F)cc3)CC2)c2ccccc21 | inactive | inactive | inactive | inactive |
| CC[C@]1(O)C[C@H]2CN(CCc3c([nH]c4ccccc34)[C@@](C(=O)OC)(c3cc4c(cc3OC)N(C=O)[C@H]3[C@@](O)(C(=O)OC)[C@H](OC(C)=O)[C@]5(CC)C=CCN6CC[C@]43[C@@H]65)C2)C1 | 1.05 µM (active) | – | – | – |
| CC(=O)O[C@H]1C(=O)[C@@]2(C)C([C@H](OC(=O)c3ccccc3)[C@]3(O)C[C@H](OC(=O)[C@H](O)[C@@H](NC(=O)c4ccccc4)c4ccccc4)C(C)=C1C3(C)C)[C@]1(OC(C)=O)CO[C@@H]1C[C@@H]2O (stereo partly specified) | 209 nM (active) and 1.01 µM (active) | inactive | inactive | – |
| C[C@H](Cc1ccc(O)c(O)c1)[C@@H](C)Cc1ccc(O)c(O)c1 | inactive | – | inactive | inactive |
| COc1ccc2cc([C@H](C)C(=O)O)ccc2c1 | inactive | inactive | inactive | inactive |
| NNc1nncc2ccccc12 | – | – | inactive | inactive |
| CNC[C@@H](O)[C@@H](O)[C@H](O)[C@H](O)CO | inactive | – | – | – |
| O=C1c2ccccc2-c2n[nH]c3cccc1c23 | 18.4 µM (active) | inactive | inactive | – |
| O=c1c(O)c(-c2ccc(O)cc2O)oc2cc(O)cc(O)c12 | inactive | inactive | inactive | inactive |
| CCCCCCCCOc1ccccc1C(=O)Nc1ccc(C(=O)OCC[N+](C)(CC)CC)cc1 | inactive | – | – | – |
| Cc1c(OCC(F)(F)F)ccnc1CS(=O)c1nc2ccccc2[nH]1 (stereo unspecified) | inactive | inactive | – | – |
| Nc1nc(N)c(N=O)c(OCC2CCCCC2)n1 | – | inactive | inactive | inactive |
| O=c1c(O)c(-c2cc(O)c(O)c(O)c2)oc2cc(O)cc(O)c12 | inactive | inactive | inactive | – |
| CNC[C@H](O)c1ccc(O)c(O)c1 | inactive | inactive | inactive | inactive |
| Cc1ncc([N+](=O)[O-])n1CC(C)O (stereo unspecified) | inactive | – | – | – |
| CCN(CC)C(=S)SSC(=S)N(CC)CC | 41.8 nM (active) and inactive | 3.29 µM (active) | 5.21 µM (active) | 2.39 µM (active) |
| CC(=O)N1CCN(c2ccc(OC[C@H]3CO[C@](Cn4ccnc4)(c4ccc(Cl)cc4Cl)O3)cc2)CC1 | – | 18.5 µM (active) | inactive | inactive |
| CCOC(=O)C1=C[C@@H](OC(CC)CC)[C@H](NC(C)=O)[C@@H](N)C1 | inactive | – | – | – |
| NC(=NCc1ccccc1)NC(=O)c1nc(Cl)c(N)nc1N | inactive | inactive | inactive | inactive |
| Cc1cc(O)c2c(c1)C(=O)c1cc(O)cc(O)c1C2=O | inactive | – | – | 23.9 µM (active) |
